From PubChem
Only a sample is shown.
aSyn 5UTR act: Activators via SNCA 5'UTR binding, MLPCN | alpha-synuclein 5'UTR reporter, activators screen | activity score, % (tested at 7.5 µM), hits read low | 300,000 compounds, 7.1% hits; in the data active = activity score below about -60%
* = called active by the depositor.

SMILES	aSyn 5UTR act
Cc1ccc(-c2cc(N)n(-c3ccc(F)cc3)n2)cc1	-147*
COc1ncccc1-c1nnn(-c2ccccc2)n1	-156*
CC1CCCC(C)N1C(=O)c1cc(-c2cccs2)on1 (configuration not stated)	-137*
C/C(=N\NC(=O)c1ccccc1Cl)c1ccccn1	82
CC(C)Sc1nc2ccc(N3C(=O)C4CCCCC4C3=O)cc2s1 (configuration not stated)	-126*
CCCCNC(=O)/C=C/c1cccs1	-86*
O=C(CC1NCCNC1=O)Nc1ccc(Cl)c(Cl)c1 (configuration not stated)	-92*
CC(C)c1ccc(Nc2ncccc2C(=O)O)cc1	-101*
Oc1ccc(-c2csc(Nc3ccccn3)n2)cc1	-163*
C/C(Cn1nnc([N+](=O)[O-])n1)=N\NC(=O)c1ccccc1	-73*
O=C(NC1CC1)c1ccc(-c2nc3ccccc3s2)s1	96
COc1cc(SC)ccc1C(=O)Nc1ccon1	-109*
O=C1C2C3C=CC(C4CC34)C2C(=O)N1/N=C/c1ccc([N+](=O)[O-])s1 (configuration not stated)	-85*
Oc1ccc(-c2nc3ccccc3s2)cc1	-68*
CCOC(=O)c1cnc(NCc2ccccc2)nc1C	-73*
COc1ccc2nc(NC(=O)CSc3cn[nH]n3)sc2c1	-68*
CCCC(=O)Nc1ccc(N2CCCCC2)cc1	-116*
CCOCC(=O)Nc1nnc(C2CCCCC2)s1	-123*
Cc1cccc(OCC(=O)NC(C)C(=O)N/N=C/c2c(OCc3ccccc3)ccc3ccccc23)c1 (configuration not stated)	-138*
O=C(CN1C(=O)CCC1=O)Nc1nc(-c2nc3ccccc3s2)cs1	-114*
O=c1[nH]c(-c2ccccc2)nc2sc(-c3ccccc3)cc12	-235*
COc1cc(/C=N/Nc2cccc3cccnc23)cc(OC)c1O	-94*
CC(C)c1ccc(NC(=S)NN2CCOCC2)cc1	-135*
Cc1[nH]n(-c2ccc([N+](=O)[O-])cc2)c(=O)c1C=NCC1CCCO1 (configuration not stated)	-88*
CN1CCN(CCOc2ccc(-c3ccccc3)cc2)CC1	-110*
SMILES	aSyn 5UTR act
Cc1cccc(NC(=O)c2ccc(OCC3CCCO3)cc2)c1C (configuration not stated)	-70*
COCCN=c1scc(-c2cccs2)n1/N=C/c1ccc(O)c(O)c1O	67
Cc1ccc(-c2ccc(/C=C3\SC(N4CCOCC4)=NC3=O)o2)cc1	-72*
CCCC(=O)Nc1nc(-c2ccc(Cl)s2)cs1	-114*
O=C(Nc1cccc2ncccc12)c1ccc(-c2ccc(Br)cc2)o1	-79*
Cc1ccc(Cn2ccc(NC(=O)c3nn(C)cc3Cl)n2)cc1	-112*
CCOC(=O)C1CCN(c2nnc(N3CCCC3=O)s2)CC1	-66*
COc1ccc(-c2nnc(NC(=O)C(C)C)s2)c(OC)c1	-101*
O=C(CCC(=O)c1cccs1)c1cccs1	-69*
COC(=O)N1CCc2c(sc(NC(=O)C3COc4ccccc4O3)c2C(N)=O)C1 (configuration not stated)	-137*
CCCCCCSc1nsc(NC(C)=O)n1	-97*
O=C(Nc1ccccc1)Nc1cccc2cccnc12	-178*
Cc1ccc(CSc2nnc(SCC(=O)N/N=C/c3ccc(C(=O)O)cc3)s2)cc1	70
Fc1ccc(CSc2ccc(-c3cccs3)nn2)cc1	-121*
Nc1ccc(C#Cc2ccc3oc4ccccc4c(=O)c3c2)cc1	-66*
Cc1ccc(C(=O)Nc2cc3c(oc2=O)CCCC3=O)cc1	-65*
CCOC(=O)N1CCN(C(=O)c2ccc(C#CC3(O)CCCCC3)cc2)CC1	-64*
CCOc1ccc2nc(NC(=O)C3CCN(C(=O)c4ccco4)CC3)sc2c1	-99*
COc1ccc(/C=N/NC(=O)CCn2cnc(-c3ccccc3)c2-c2ccccc2)cc1	56
CC(C)CC(=O)NC(=S)NNC(=O)c1ccc(NC(=O)C2CCCCC2)cc1	75
CCC(=O)n1nc(-c2ccc(Cl)cc2)nc1NCc1ccccc1	-93*
Cc1ccc(-c2nc(CS(=O)(=O)CC(=O)NC3CCC(C)CC3)c(C)o2)cc1 (configuration not stated)	-102*
Cc1cc(NCC2CCCCC2)nc2ccccc12	-69*
CCS(=O)(=O)Nc1ccc(C2=NN(C(=S)Nc3ccccc3)C(c3ccco3)C2)cc1 (configuration not stated)	-81*
COc1cc(/C=N/NC(N)=S)cc(Br)c1OCc1ccccc1F	-74*
SMILES	aSyn 5UTR act
Cc1ccc(-c2nc3ccccc3o2)cc1NC(=S)NC(=O)c1cccs1	-75*
Cc1cc(C)n(-c2ccc(C(=O)Nc3ccc4c(c3)OCCO4)cc2)n1	-101*
CCC(=O)Nc1cccc(C(=O)OCC(=O)c2ccccc2Cl)c1	-171*
O=C(NC(=S)Nc1ccc2[nH]ncc2c1)c1ccccc1	-115*
CC(C)c1ccc(C(=O)CSc2ncn[nH]2)cc1	-137*
Nc1ccc(C#Cc2ccc3sc4ccccc4c(=O)c3c2)cc1	-190*
Cc1ccc(C(=O)CSc2ccccn2)cc1	-191*
COc1ccc(NC(=O)c2cccc([N+](=O)[O-])c2)cc1	-105*
Cc1ccc(NC(=O)c2cc(=O)c3ccccc3o2)cc1	-190*
CC(C)CCNC(=O)C(=O)Nc1ccc2c(c1)N(S(=O)(=O)c1cccs1)CCC2	-73*
O=C(Nc1nc2c(F)cc(F)cc2s1)C1CCN(C(=O)c2ccc(F)cc2)CC1	-162*
COc1ccc2nc(NC(=O)CN3CCOCC3)sc2c1	-63*
CCCCOC(=O)Nc1ccc(N2CCOCC2)cc1	-163*
Oc1ccc(/C=C/c2ccc3cccc(O)c3n2)cc1Br	-200*
COC(=O)C1CCN(C(=O)/C=C/c2ccc3c(c2)OCO3)CC1	-66*
Cc1ccccc1NC1=C/C(=N\S(=O)(=O)c2cccs2)c2ccccc2C1=O	114
C/C(CC(=O)Nc1ccc(F)cc1F)=N\NC(=O)C(=O)N1CCCCC1	-68*
CS(=O)(=O)c1ccccc1C(=O)Nc1ccc(-c2nc3ccccc3o2)cc1	-185*
O=C(c1cc(-c2cccs2)on1)N1CCOCC1	-169*
Cc1ccc(S(=O)(=O)c2cc3ccccc3oc2=O)cc1	-111*
CCc1ccc(-c2nc(CSCC(=O)NCc3ccco3)c(C)o2)cc1	77
O=C(/C=C/c1ccccc1)c1ccc2c(c1)OCO2	-206*
CCN(CC)CCNC(=O)c1nn(-c2ccc(C)cc2)c(=O)c2c1c1ccccc1n2C	-64*
CCCN1CCN(CCCNC(=O)c2ccc3nc(N4CCCCC4)sc3c2)CC1	-214*
CCOCC(=O)Nc1nc2ccc(C)cc2s1	-85*
SMILES	aSyn 5UTR act
Brc1ccccc1OCCCn1cnc2ccccc21	-93*
CCN(CC)c1nc(C#N)cc(-c2ccc(OC)cc2)n1	-69*
CCCc1nn(C)c(C(=O)Nc2ccc(CC)cc2)c1Cl	-74*
CN(c1ccc(C(=O)Nc2ccc3c(c2)OCCO3)cc1)S(C)(=O)=O	-149*
C=CCOc1nc(-c2ccccc2Cl)nc2ccccc12	72
Cc1cccc(NC(=O)c2cc(=O)c3ccccc3o2)n1	-132*
Cc1ccccc1C(=O)Nc1cccc(-c2ccc(N3CCOCC3)nn2)c1	-65*
CN1CCCN(C(=O)/C=C/c2ccc(Cl)cc2Cl)CC1	-62*
COc1cc(C(=O)N=c2sc3ccccc3n2C)cc(OC)c1OC	-103*
O=C(Nc1ccc(N2CCCC2)c(Cl)c1)c1ccc(Br)o1	-177*
COc1cc2c(C#N)c(N3CCc4ccccc4C3)nc(N)c2c(N)n1	-88*
CCN(CC)S(=O)(=O)c1ccc(N/N=C/c2cc(OC)ccc2O)nc1	87
